# Test results published in PubChem BioAssay.
# Calls of active or inactive are those of the source.
# How the values were obtained:
# [1] = system: Plasmodium falciparum Sir2 (PF13_0152, Sir2A); test: Plasmodium falciparum Sir2A binding compounds – biochemical, small-molecule microarray, 635 nm fluorescence, primary screen (AID 1098); conditions: fluorescence 635 nm, higher = more signal;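 further: score merges spot fluorescence intensity with its signal-to-noise ratio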
# [2] = probe aDKK1 binding to arrayed compounds – biochemical, biotinylated probe, 635/667 nm fluorescence, primary screen (AID 1099); conditions: small-molecule microarray, higher = more signal;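 further: score merges 667nm spot fluorescence with signal to noise across triplicate slides; reference of the scale not given here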
# [3] = probe aCHRDL2 binding to arrayed compounds – biochemical, biotinylated probe, 635/667 nm fluorescence, primary screen (AID 1100); conditions: small-molecule microarray, higher = more signal
# [4] = change in splice reporter luminescence, either direction, cell-based, HEK293, spliceosome inhibition project, primary screen (AID 1101); conditions: HEK293 splicing luciferase reporter, 24 h, higher = more signal, called active from +8 up or from −8 down;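 further: HEK293 cells carrying a splicing-competent luciferase reporter gene; test concentration not given here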
# [5] = biological target: Fibroblast growth factor 10 (Homo sapiens) (UniProt O15520); test: compounds binding fibroblast growth factor 10 – biochemical, small-molecule microarray, 635 nm fluorescence, primary screen (AID 1102); conditions: FGF10 binding, fluorescence 635 nm, higher = more signal
# Fibroblast growth factor 10 (Homo sapiens), sequence (O15520 whole entry, looked up): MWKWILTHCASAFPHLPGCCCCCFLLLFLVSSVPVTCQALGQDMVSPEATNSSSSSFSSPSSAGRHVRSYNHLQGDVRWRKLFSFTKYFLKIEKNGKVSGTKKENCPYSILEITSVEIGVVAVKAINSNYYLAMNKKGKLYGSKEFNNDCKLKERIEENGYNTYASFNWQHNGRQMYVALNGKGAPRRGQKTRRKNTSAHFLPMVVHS
# [6] = system: glycogen synthase kinase-3 (GSK3A per assay name; protocol says GSK3B); test: compounds binding glycogen synthase kinase-3 – biochemical, small-molecule microarray, 635 nm fluorescence, GSK3A, primary screen (AID 1103); conditions: fluorescence 635 nm, higher = more signal; further: the record names both GSK3A and GSK3B
# [7] = biological target: Epidermal growth factor receptor (Homo sapiens) (UniProt P00533); test: compounds binding epidermal growth factor receptor – biochemical, small-molecule microarray, 635 nm fluorescence, primary screen (AID 1104); conditions: EGFR binding, higher = more signal;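 further: score merges 667 nm emission intensity with spot signal to noise over triplicate slides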
# Epidermal growth factor receptor (Homo sapiens), sequence (P00533 whole entry, looked up): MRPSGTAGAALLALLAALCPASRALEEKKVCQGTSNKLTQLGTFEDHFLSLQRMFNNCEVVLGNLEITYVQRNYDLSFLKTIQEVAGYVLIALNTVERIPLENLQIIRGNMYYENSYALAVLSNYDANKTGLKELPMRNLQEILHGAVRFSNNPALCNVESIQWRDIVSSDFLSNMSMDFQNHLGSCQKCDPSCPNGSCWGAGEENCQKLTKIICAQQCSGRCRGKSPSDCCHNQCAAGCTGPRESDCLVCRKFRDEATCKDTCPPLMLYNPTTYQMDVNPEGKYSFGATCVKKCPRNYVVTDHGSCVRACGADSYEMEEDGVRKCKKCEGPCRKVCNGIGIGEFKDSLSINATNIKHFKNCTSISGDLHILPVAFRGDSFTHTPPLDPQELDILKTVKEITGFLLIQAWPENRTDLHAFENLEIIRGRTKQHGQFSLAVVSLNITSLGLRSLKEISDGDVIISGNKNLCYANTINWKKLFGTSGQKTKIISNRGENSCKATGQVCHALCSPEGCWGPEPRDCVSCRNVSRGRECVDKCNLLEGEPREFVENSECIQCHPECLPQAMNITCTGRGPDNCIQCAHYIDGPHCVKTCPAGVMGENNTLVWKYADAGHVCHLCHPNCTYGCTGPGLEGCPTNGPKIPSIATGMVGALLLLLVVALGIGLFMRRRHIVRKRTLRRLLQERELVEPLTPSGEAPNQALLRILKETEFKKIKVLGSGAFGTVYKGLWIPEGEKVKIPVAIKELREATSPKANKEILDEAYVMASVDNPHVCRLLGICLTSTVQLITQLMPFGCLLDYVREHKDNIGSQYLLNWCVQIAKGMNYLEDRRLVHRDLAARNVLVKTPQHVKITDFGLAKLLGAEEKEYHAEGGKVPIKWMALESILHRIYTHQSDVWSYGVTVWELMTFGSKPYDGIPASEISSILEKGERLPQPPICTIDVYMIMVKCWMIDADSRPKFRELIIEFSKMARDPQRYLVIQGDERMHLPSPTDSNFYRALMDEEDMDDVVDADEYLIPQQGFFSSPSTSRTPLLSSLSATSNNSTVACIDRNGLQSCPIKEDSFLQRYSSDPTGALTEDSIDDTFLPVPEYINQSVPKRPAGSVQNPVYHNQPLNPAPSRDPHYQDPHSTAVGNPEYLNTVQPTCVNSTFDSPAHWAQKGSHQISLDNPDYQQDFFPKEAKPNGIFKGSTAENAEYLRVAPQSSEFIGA
# [8] = biological target: Follistatin-related protein 3 (Homo sapiens) (UniProt O95633); test: compounds binding follistatin-related protein 3 – biochemical, small-molecule microarray, 635 nm fluorescence, primary screen (AID 1105); conditions: FSTL3 binding, higher = more signal;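 further: score merges emission near 667 nm and signal to noise per printed spot across three slides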
# Follistatin-related protein 3 (Homo sapiens), sequence (O95633 whole entry, looked up): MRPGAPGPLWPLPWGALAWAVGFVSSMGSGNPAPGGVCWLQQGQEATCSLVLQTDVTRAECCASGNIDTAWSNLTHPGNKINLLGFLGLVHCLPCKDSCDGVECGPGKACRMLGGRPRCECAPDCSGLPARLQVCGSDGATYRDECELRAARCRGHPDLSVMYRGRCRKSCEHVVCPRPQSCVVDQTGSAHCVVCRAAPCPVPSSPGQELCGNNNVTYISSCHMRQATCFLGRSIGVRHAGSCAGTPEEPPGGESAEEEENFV
# [9] = biological target: Dickkopf-related protein 1 (Homo sapiens) (UniProt O94907); test: small molecules binding DKK1 protein – biochemical, small-molecule microarray, 635 nm fluorescence scan, primary screen (AID 1106); conditions: higher = more signal;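 further: score merges emission near 667 nm with signal to noise over three replicate slides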
# Dickkopf-related protein 1 (Homo sapiens), sequence (O94907 whole entry, looked up): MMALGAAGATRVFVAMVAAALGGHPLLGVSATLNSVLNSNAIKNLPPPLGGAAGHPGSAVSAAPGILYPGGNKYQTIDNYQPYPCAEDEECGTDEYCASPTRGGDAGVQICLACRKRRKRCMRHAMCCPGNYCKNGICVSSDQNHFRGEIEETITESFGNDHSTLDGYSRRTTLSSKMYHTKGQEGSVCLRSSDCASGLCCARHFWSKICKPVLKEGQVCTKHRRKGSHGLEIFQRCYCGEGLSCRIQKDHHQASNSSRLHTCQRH
# [10] = system: Inhibin beta A chain (activin A); test: small molecules binding activin A – biochemical, small-molecule microarray, 635 nm fluorescence scan, primary screen (AID 1107); conditions: INHBA, higher = more signal;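 further: mouse activin A protein probed at 4.33 µg/mL on printed slides; score merges bound-protein fluorescence near 667 nm with spot signal-to-noise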
Structure (SMILES),composite z-score [1],composite z-score [2],composite z-score [3],z-score [4],composite z-score [5],composite z-score [6],composite z-score [7],composite z-score [8],composite z-score [9],composite z-score [10]
CC[C@@H](c1ccccc1)n1c(=O)n2n(c1=O)[C@H]1[C@H](O)[C@@H]3O[C@@H]3C(=NOCc3ccccc3)[C@H]1CC2,0.217,-0.148,-0.406,2.5 (inactive),0.487,-0.0586,0.123,0.489,0.235,0.517
O=C1C2=CC[C@H]3C(=O)N(C[C@@H]4CCCO4)C(=O)[C@H]3[C@H]2[C@H](O)[C@@H]2O[C@H]12,1.22,-0.28,-0.594,-1.47 (inactive),0.364,0.443,0.259,-0.191,-0.0034,-0.277
C[C@@H](c1ccccc1)N1C(=O)[C@H]2[C@H]3[C@H](O)[C@H](O)CC(=NOC[C@@H](O)COCc4ccco4)[C@H]3CC[C@H]2C1=O,0.975,-0.427,-1.27,0.319 (inactive),-0.185,1.21,1.07,1.14,1.59,0.574
C[C@H]1CC[C@H]2C(=O)N[C@H](Cc3ccccc3)C(=O)N2[C@@H]1c1ccccc1,-0.427,0.176,-0.225,-0.0985 (inactive),0.136,-0.0595,0.353,0.185,0.768,0.595
COC(=O)[C@H](C)NC(=O)CCC1CC(OC(=O)NCc2cccc3ccccc23)CC2(CCCC(COC(=O)NCCOc3ccccc3)O2)O1 (stereo not given in full),1.1,-0.357,-0.413,-0.834 (inactive),0.411,0.526,0.148,0.319,-0.303,-0.143
CC(CCN1CCCCc2nc(C)c(C)cc21)=NO[C@@H](C)c1cc(-c2c(C)cc(C)cc2C)no1,1.41,-0.422,0.27,0.673 (inactive),-0.488,-1.05,-1.51,-1.35,-0.0396,0.823
COc1ccc(O[C@H]2C=C[C@@H](c3ccccc3)O[C@@H]2CON=C2c3cc(OC)ccc3O[C@H](c3cccc(OC)c3)[C@H]2O)cc1,-0.177,0.242,-0.279,0.65 (inactive),0.886,0.192,0.531,0.589,0.434,-0.393
CCOC(=O)CCN1C(=O)[C@H]2[C@H]3[C@H](O)[C@H](O)CC(=NNC(=O)OCc4ccc(OC)cc4)[C@H]3CC[C@H]2C1=O,0.14,0.127,0.0124,-0.352 (inactive),-0.186,0.071,0.459,0.449,0.132,0.747
O=C1[C@H]2[C@H]3[C@H](O)[C@H](O)CC(=NO[C@@H]4O[C@H](CO)[C@@H](O)[C@H](O)[C@H]4O)[C@@H]3CC[C@H]2C(=O)N1c1cccc(Oc2ccccc2)c1,0.405,-0.327,-0.595,0.302 (inactive),0.659,0.736,0.778,0.711,0.701,0.374
CC(=O)OC[C@H]1O[C@H](CCON=C(C)C)C=C[C@@H]1OC(C)=O,0.475,-0.22,0.116,0.384 (inactive),-0.0068,-0.329,0.187,0.296,0.41,1.12
O=C1C[C@@H](O)[C@@H](O)[C@@H]2[C@@H]3C(=O)N(Cc4ccccc4)C(=O)[C@@H]3CC[C@H]12,0.465,-0.0382,-0.506,-0.0414 (inactive),0.56,0.331,0.564,0.643,0.608,0.3
COCOc1ccc(Br)cc1C(=O)C=Cc1ccc2c(c1)OCO2,-0.0162,-0.304,-0.662,-0.838 (inactive),0.59,-0.207,0.524,0.679,0.665,1.22
COC(=O)CC=C[C@@H](C)[C@@H](C=NOC[C@@H](C)[C@H](OCc1ccccc1)C(C)C)OC,0.161,-0.325,-0.208,-0.201 (inactive),0.286,0.103,0.146,0.102,0.426,-0.283
C=CC[C@@H]1C=CC(ON=C(C)C)[C@@H](CO)O1 (stereo not given in full),0.24,-0.011,-0.127,0.304 (inactive),-0.766,-0.689,0.0691,-0.899,-0.307,1.14
C#CCCCON=C1[C@H]2CCn3c(=O)n([C@@H](CC)c4ccccc4)c(=O)n3[C@H]2[C@H](O)[C@@H]2O[C@H]12,1.1,-0.175,-0.317,6.03 (inactive),0.581,-0.51,0.179,0.34,0.209,0.228
C[C@@H]1CC[C@H]2C(=O)O[C@@H](CN=[N+]=[N-])CN2[C@H]1c1ccc(Br)cc1,0.584,0.0195,-0.669,0.659 (inactive),0.382,0.636,0.343,0.345,0.857,0.455
